Screens from PubChem BioAssay.
Shown are actives, neighbours in structure and some others; about 15% of the full set was active somewhere.
DT40 TDP1 no CPT – qHTS for Inhibitors of human tyrosyl-DNA phosphodiesterase 1 (TDP1): qHTS in cells in absence of CPT. DT40 Tdp1-/- hTDP1 cells, no CPT, ATP luminescence, 48 h. hit rate 15% among 420,000. Potency, µM (top dose mostly 46.2 µM), for the others: at the top dose activity change, negative = growth inhibition, actives largely listed as inhibitors. AID 686978, 2013; note: nearly all actives have a fitted effect of over 55% in size
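Camptothecin absent (DMSO only). Human TDP1-complemented DT40 knockout cells, 400 cells/well, 37 °C for minimum 48 hr; ATP measured via CellTiter-Glo, 30 min dark incubation, luminescence.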
12-LOX inh – ALOX12 (human) lipoxygenase inhibition | Potency, µM (series often up to 108 µM), inactives show at the top dose activity change, negative = inhibition, most hits filed as inhibitors | P18054 | AID 1671190 | hit rate 1.1% among 580,000 | purified 12hLO, xylenol orange hydroperoxide absorbance
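Purified human 12hLO at 150 nM in 25 mM Hepes, 0.01% Triton X-100, pH 7.0, preincubated 15 min at room temperature with compound. Reaction started with 40 uM arachidonic acid, 30 min at room temperature. Hydroperoxide measured by Fe-xylenol orange, 573/405 nm absorbance ratio.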
TDP1 cell CPT – DT40-hTDP1 cell growth loss with CPT; Potency, µM (doses to about 46.2 µM), without a hit: at the top dose activity change, negative = growth inhibition, actives largely listed as inhibitors; hit rate 12% among 420,000; AID 686979; chicken DT40 Tdp1-/-;hTDP1 cells + 20 nM CPT, ATP luminescence, 48 h; note: nearly all actives have a fitted effect of over 55% in size
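Chicken DT40 Tdp1-/- cells complemented with human TDP1, 400 cells/well, exposed to compounds plus 20 nM camptothecin for at least 48 h at 37 C; viability read as ATP content by CellTiter-Glo luminescence.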
VP16 counter – counter-screen for ROR gamma inhibitors: Gal4-VP16 reporter. Drosophila S2 Gal4-VP16 UAS-luciferase, luminescence, 20 h. Potency, µM (series often up to 53.6 µM), for the others: at the top dose activity, negative = inhibition, hits mostly inhibitors. hit rate 3.5% among 310,000. AID 2546;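 note: Gal4-VP16 expression switched on by copper sulfate through the metallothionein promoter; nearly all actives have a fitted effect of over 50% in size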
RORg inh – ROR gamma (mouse) transcription inhibition; AID 2551; Potency, µM (top dose mostly 53.6 µM), for the others: at the highest dose activity change, negative = inhibition, usual class: inhibitors; Drosophila S2 Gal4-RORgamma UAS-luciferase reporter, 20 h; P51450; hit rate 5.4% among 310,000; note: nearly all actives have a fitted effect of over 60% in size
Target sequence (P51450 whole entry, looked up, the tested form may be a part): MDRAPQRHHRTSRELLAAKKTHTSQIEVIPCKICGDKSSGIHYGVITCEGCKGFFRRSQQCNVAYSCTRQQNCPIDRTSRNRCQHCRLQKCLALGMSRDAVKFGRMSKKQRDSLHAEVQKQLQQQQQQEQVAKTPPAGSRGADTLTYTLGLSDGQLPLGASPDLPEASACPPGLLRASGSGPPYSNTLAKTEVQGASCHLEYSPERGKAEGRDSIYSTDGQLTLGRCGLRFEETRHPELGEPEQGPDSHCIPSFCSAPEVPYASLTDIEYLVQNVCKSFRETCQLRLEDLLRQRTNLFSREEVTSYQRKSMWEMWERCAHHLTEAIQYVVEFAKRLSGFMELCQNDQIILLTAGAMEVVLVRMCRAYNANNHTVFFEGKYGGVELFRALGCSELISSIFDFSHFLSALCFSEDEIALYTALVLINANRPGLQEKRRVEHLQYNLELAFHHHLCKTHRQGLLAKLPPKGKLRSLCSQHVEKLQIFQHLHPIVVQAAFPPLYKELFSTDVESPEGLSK
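Schneider cells (Drosophila), stable Gal4 DBD–ROR gamma + UAS-luc; 1 hr cmpd preincubation; Cu2+ induction 700 uM final; 20 hr ambient; luminescence.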
ELG1 DNA repair – ELG1-dependent DNA repair inhibition; HEK293T ELG1-luciferase reporter, luminescence, 16 h; DNA damage induced by 5-fluorouridine; Potency, µM (series often up to 46.1 µM), inactives show at the highest dose activity change, negative = inhibition, usual class: inhibitors; hit rate 2.3% among 330,000; note: nearly all actives have a fitted effect of over 55% in size
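In this reporter screen, reduction of luminescence relative to DMSO vehicle indicated activity. Compounds and 5-fluorouridine were added together to 2,000 cells per well, incubated for 16 hr at 37 °C, then developed with ONE-Glo.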
Numbers without * were called inactive; [ ] = another dose, or the depositor's remark. Calls come from the whole dose curve; as a rule, active = well fitted curve in the direction sought with a large enough effect; inconclusive = small, poorly fitted or top-dose-only effect, or another doubt; inactive = no such curve, though single readings can be large; an effect the other way counts as inactive or inconclusive. % is set by controls: 0 for no effect and ±100 for the full control effect; potency is the fitted concentration of half-maximal effect.

What do the screens show for `COc1ccc(OC)c(/C=C/C(=O)c2ccc3c(c2)OCCO3)c1`?
DT40 TDP1 no CPT: inconclusive; 12-LOX inh: -26%; TDP1 cell CPT: inconclusive; VP16 counter: -25%; RORg inh: 10µM*; ELG1 DNA repair: -15%

What do the screens show for `COc1ccc(S(=O)(=O)N2CCCC(C(=O)Nc3ccc4c(c3)OCCO4)C2)cc1` (configuration not stated)?
DT40 TDP1 no CPT: inconclusive; 12-LOX inh: -5%; TDP1 cell CPT: 21µM*; VP16 counter: 16%; RORg inh: inconclusive; ELG1 DNA repair: inconclusive

What do the screens show for `O=C(NNc1cccc(Cl)n1)c1c(Cl)cccc1Cl`?
DT40 TDP1 no CPT: -1%; 12-LOX inh: -15%; TDP1 cell CPT: -38%; VP16 counter: -6%; RORg inh: -17%; ELG1 DNA repair: 13%

What do the screens show for `O=C(NC(=S)NNC(=O)c1ccco1)c1ccccc1`?
DT40 TDP1 no CPT: 16µM*; 12-LOX inh: inconclusive; TDP1 cell CPT: inconclusive; VP16 counter: 11µM*; RORg inh: 11µM*; ELG1 DNA repair: -10%

How did CC1CCN(CCCn2c(=S)[nH]c3ccccc3c2=O)CC1 do in these assays?
DT40 TDP1 no CPT: -29%; 12-LOX inh: 95%; TDP1 cell CPT: -5%; VP16 counter: 8%; RORg inh: -33%; ELG1 DNA repair: 3%

Results for COc1cc(C(=O)NNC(=O)c2ccc(F)cc2)ccc1OCC(=O)N1CCOCC1 ?
DT40 TDP1 no CPT: -4%; 12-LOX inh: 6%; TDP1 cell CPT: 2%; ELG1 DNA repair: inconclusive

How did CCCCN1C(=O)C(NC(=O)c2ccc(C(C)(C)C)cc2)(C(F)(F)F)C(C(=O)OC)=C1C (configuration not stated) do in these assays?
DT40 TDP1 no CPT: 23µM*; 12-LOX inh: -5%; TDP1 cell CPT: inconclusive

What do the screens show for `COc1cccc(Nc2cnc3ccc(-c4ccc(F)cc4)nn23)c1`?
12-LOX inh: 19%[176 µM]

What do the screens show for `CCCC(c1nnnn1CC1CCCO1)N1CCN(c2cc(Cl)ccc2C)CC1` (configuration not stated)?
DT40 TDP1 no CPT: inconclusive; 12-LOX inh: inconclusive; TDP1 cell CPT: inconclusive; VP16 counter: 0%; RORg inh: -18%; ELG1 DNA repair: -16%

How did CCC1(C)CC2(CCCN(CCC(=O)c3ccccc3)C2)CCO1 (configuration not stated) do in these assays?
DT40 TDP1 no CPT: 3.3µM*; 12-LOX inh: -5%; TDP1 cell CPT: 3.7µM*; VP16 counter: 6%; RORg inh: 4%; ELG1 DNA repair: -11%

How did CC(=O)C1=C(c2cccc([N+](=O)[O-])c2)N(C(C)=O)n2c(C)nnc2S1 do in these assays?
DT40 TDP1 no CPT: 1.8µM*; 12-LOX inh: 1%; TDP1 cell CPT: 4.6µM*; VP16 counter: inconclusive; RORg inh: 5µM*; ELG1 DNA repair: inconclusive

Results for CC(NCC(=O)Nc1ccccc1C(=O)NC1CC1)c1ccc(Cl)cc1 (configuration not stated) ?
DT40 TDP1 no CPT: 12µM*; 12-LOX inh: -5%; TDP1 cell CPT: inconclusive

Results for Cc1ccc(NC(=O)C2CCCN(c3nnc(C)c4c(C)n(-c5ccccc5)nc34)C2)cc1Cl (configuration not stated) ?
DT40 TDP1 no CPT: 4.1µM*; 12-LOX inh: -12%; TDP1 cell CPT: 12µM*

How did S=c1[nH]ccn1-c1cccc(Cl)c1 do in these assays?
DT40 TDP1 no CPT: -3%; 12-LOX inh: inconclusive; TDP1 cell CPT: 2%; VP16 counter: inconclusive; RORg inh: 13µM*; ELG1 DNA repair: 2%

Results for CCCCN(CC)CCCNC(=O)c1sc2nc(C)cc(C)c2c1-n1cccc1 ?
DT40 TDP1 no CPT: 18µM*; 12-LOX inh: -21%; TDP1 cell CPT: inconclusive

Results for COC(=O)CNC(=O)C1(c2ccccc2)CCC1 ?
12-LOX inh: 14%

What do the screens show for `CCCCNCCOCCOc1ccccc1-c1ccccc1`?
DT40 TDP1 no CPT: 29µM*; 12-LOX inh: inconclusive; TDP1 cell CPT: 23µM*; VP16 counter: -4%; RORg inh: -17%; ELG1 DNA repair: -14%

What do the screens show for `Cc1cc(CNC(=O)Cc2ccc(-n3cnnn3)cc2)c2[nH]c(C)c(C)c2c1`?
12-LOX inh: 25%

How did CC(=O)Nc1c(-c2ccccc2)c(C)nn1-c1ccc(C(=O)NCc2ccccn2)cc1 do in these assays?
12-LOX inh: 15%

Results for CN(/N=C/c1cccc(Br)c1)C1=NS(=O)(=O)c2ccccc21 ?
DT40 TDP1 no CPT: 23µM*; 12-LOX inh: 8%; TDP1 cell CPT: inconclusive; VP16 counter: -3%; RORg inh: 17%; ELG1 DNA repair: inconclusive

How did COCCNC(=O)c1ccc2c(=O)n(CCc3ccccc3)c(SCC(=O)CC(=O)OC)nc2c1 do in these assays?
DT40 TDP1 no CPT: 21µM*; 12-LOX inh: -3%; TDP1 cell CPT: inconclusive

Results for NC(=O)/C(=C\c1ccccc1)NC(=O)/C=C/c1ccccc1 ?
DT40 TDP1 no CPT: 6%; 12-LOX inh: -15%; TDP1 cell CPT: 5%; VP16 counter: 2%; RORg inh: 32%; ELG1 DNA repair: inconclusive

How did CCN(C(=O)COc1ccccc1)C1CCCCC1 do in these assays?
DT40 TDP1 no CPT: inconclusive; 12-LOX inh: 17%; TDP1 cell CPT: 21µM*; VP16 counter: -10%; RORg inh: 2%; ELG1 DNA repair: 7%

How did Cc1ccc(C2c3c(C)nn(-c4ccc([N+](=O)[O-])cc4)c3N=C3C(=O)Nc4ccccc4N32)cc1 (configuration not stated) do in these assays?
VP16 counter: -12%; RORg inh: 2%; ELG1 DNA repair: inconclusive

What do the screens show for `COc1ccc(NC(=O)N(Cc2ccc(C)cc2)Cc2ccccn2)c(OC)c1`?
DT40 TDP1 no CPT: inconclusive; 12-LOX inh: -2%; TDP1 cell CPT: 26µM*

What do the screens show for `Cn1cnc2c1c(=O)n(Cc1ccccc1F)c(=O)n2C`?
12-LOX inh: 31%

How did COCCn1cnc2c1c(=O)n(CC(=O)Nc1ccc(C(N)=O)cc1)c(=O)n2Cc1ccccc1 do in these assays?
12-LOX inh: 6%
